Compound activity from PubChem BioAssay.
The list is not random: actives were taken first. Their share in the collection is about 2.6%.
PABP polyA inh = PABP poly(A) RNA binding inhibitors, primary screen, biochemical, fluorescence polarization, uHTS; AID 2014, 2009; calls only at 35 µM; 290,000 tested, 1% active;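 further: calls also rest on retests at 20 µM and on dose response follow-up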
PHOSPHO1 block = PubChem AID 1565; Phosphoethanolamine/phosphocholine phosphatase (Homo sapiens), Q8TCT1; recombinant PHOSPHO1, absorbance phosphatase assay; inhibition, % at 13.3 µM; 290,000 tested, 1.1% active; in the data active means inhibition above about 60%
Target sequence (Q8TCT1 whole entry, looked up): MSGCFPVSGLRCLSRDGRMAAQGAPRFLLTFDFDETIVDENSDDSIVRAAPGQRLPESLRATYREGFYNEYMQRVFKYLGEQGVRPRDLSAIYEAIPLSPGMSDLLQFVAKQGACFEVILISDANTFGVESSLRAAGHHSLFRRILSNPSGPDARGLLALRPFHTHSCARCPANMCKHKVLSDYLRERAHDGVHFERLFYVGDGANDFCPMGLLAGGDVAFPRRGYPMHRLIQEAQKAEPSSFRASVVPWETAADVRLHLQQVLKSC
A3A deaminase = APOBEC3A ssDNA deaminase inhibitors, primary screen, selectivity assay for APOBEC3G inhibitor project, biochemical, FAM/TAMRA oligo cleavage fluorescence | AID 493011, 2011 | DNA dC->dU-editing enzyme APOBEC-3A (Homo sapiens), P31941 | inhibition, % at 20 µM | recombinant A3A, FAM/TAMRA ssDNA deamination fluorescence | 330,000 tested, 0.41% active;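 active means at least 40% inhibition at 20 µM here, with at most 30% in a related deaminase screen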
Target sequence (P31941 whole entry, looked up): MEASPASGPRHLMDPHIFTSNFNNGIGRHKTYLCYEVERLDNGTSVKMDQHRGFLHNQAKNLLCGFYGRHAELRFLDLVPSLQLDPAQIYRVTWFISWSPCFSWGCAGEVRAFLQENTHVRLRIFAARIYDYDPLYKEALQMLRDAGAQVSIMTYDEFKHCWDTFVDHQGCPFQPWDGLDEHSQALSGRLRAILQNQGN
APOBEC3G inh = APOBEC3G DNA deaminase inhibitors, primary screen, biochemical, fluorescence, single-stranded DNA substrate, uHTS | DNA dC->dU-editing enzyme APOBEC-3G (Homo sapiens), Q9HC16 | AID 493012, 2011 | 330,000 tested, 0.28% active | inhibition, % at 20 µM | recombinant A3G, ssDNA deamination FAM/TAMRA fluorescence;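 active means inhibition of at least 40% at 20 µM, with no more than 30% in the related APOBEC3A deaminase screen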
eIF4H FP inh = human eIF4H binding inhibitors, primary screen, translation initiation inhibitor project, biochemical, uHTS, fluorescence polarization; eIF4H fluorescence polarization binding assay; Eukaryotic translation initiation factor 4H (Homo sapiens), Q15056; inhibition, % at 35 µM; 290,000 tested, 0.94% active; AID 2012, 2009;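 further: calls also rest on retests at 20 µM and on dose response follow-up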
PABP1 MLLE inh = inhibitors of PABP1 MLLE–PAM2 peptide binding, primary screen, biochemical, fluorescence polarization, FITC-PAM2, GST-MLLE. Polyadenylate-binding protein 1 (Homo sapiens), P11940. inhibition, % at 20 µM. 360,000 tested, 0.36% active. AID 588489, 2011; in the data active means inhibition above about 35%, passing the limit was not always enough
A number is an active result; i = inactive; ? = inconclusive; nt = no result shown; + = active, no number. Unless noted, how the calls were made is not given here.

SMILES | PABP polyA inh | PHOSPHO1 block | A3A deaminase | APOBEC3G inh | eIF4H FP inh | PABP1 MLLE inh
CCOC(=O)CSc1nc2cc(C(=O)OC)ccc2c(=O)n1CCN1CCOCC1 | i | 70 | i | i | i | i
O=C1NN(CCO)C(=S)Nc2ccccc21 | nt | nt | nt | nt | nt | 36
Cc1cccc(C)c1NC1=NC(=S)N(c2ccccc2)C12CCOC(C)(C)C2 (stereo not given) | i | i | i | i | i | i
COC(=O)C1=NN(C(=O)c2cccc(Br)c2)C(O)(c2ccc(Cl)cc2)C1 (stereo not given) | i | i | i | i | 58 | i
Cc1ccc(NC(=O)CN2C(=O)S/C(=C/c3ccc(-c4cccc(C(=O)O)c4)o3)C2=O)cc1 | + | i | nt | nt | i | i
O=C(c1ccc2oc(Cc3ccc(Cl)cc3)nc2c1)N1CCCCC1CCO (stereo not given) | i | i | i | i | i | i
Cc1ccc(/C=N/n2c(-c3ccccc3)n[nH]c2=S)cc1 | i | i | i | i | i | i
COc1ccc(C(=O)Oc2ccc3oc(=O)sc3c2)cc1 | i | 94 | i | i | i | i
Cc1cccc(C(=O)NC2CCN(CC(=O)NCc3ccccc3F)CC2)c1 | i | i | i | i | i | i
Cc1nnc(NC(=O)c2ccc(S(=O)(=O)N(C)c3ccccc3)cc2)s1 | nt | nt | i | i | nt | i
CC(=O)c1cc(O)c2ccccc2c1O | i | i | i | i | i | 41
COc1ccc(S(=O)(=O)N2CCOCC2)cc1NC(=O)c1cc2c(s1)CCCC2 | i | i | i | i | i | i
COC(=O)c1ccccc1SC1CC(=O)N(c2ccccc2)C1=O (stereo not given) | i | i | i | i | i | i
Cc1ccc(-c2nn(CC(=O)NN3CCOCC3)c(=O)c3ccccc23)cc1 | i | i | i | i | i | i
O=C(COc1ccc(-n2cnnn2)cc1)Nc1cccc(Cl)c1Cl | i | i | i | i | 65 | i
CN1CC(=O)Nc2ccccc2C1=O | i | i | i | i | i | i
O=C(CSc1nnc(Nc2ccccc2F)s1)NCc1ccco1 | i | 87 | nt | nt | i | i
O=C(O)CC(C(=O)O)N1C(=O)/C(=C/c2ccc(-c3nc4ccccc4s3)o2)SC1=S (stereo not given) | i | i | i | i | 126.6 | i
CCOC(=O)c1ccc(N2C(=O)[C@@H](c3ccccc3)[C@H]2c2ccccc2)cc1 | nt | nt | i | i | nt | i
Cc1ccc(NCc2nnc(SCC(=O)O)n2-c2ccc(C)cc2)cc1 | i | 67 | i | i | i | i
CCOC(=O)Nc1ccc(N2CCOCC2)c(S(=O)(=O)N2CCOCC2)c1 | i | i | i | i | i | i
C=CCn1c(Cc2ccccc2)n[nH]c1=S | i | i | i | i | i | i
Cc1ccc(-n2c(SCC(=O)NCC3CCCO3)nc3ccccc3c2=O)cc1C (stereo not given) | nt | nt | i | i | nt | i
OCC(O)[C@@H](O[C@H]1O[C@H](CO)[C@@H](O)[C@H](O)[C@H]1O)[C@H](O)[C@@H](O)CO (stereo not given in full) | nt | nt | i | i | nt | i
S=P(c1ccc(N2CCOCC2)cc1N1CCOCC1)(N1CCOCC1)N1CCOCC1 | i | 85 | nt | nt | i | i
SMILES | PABP polyA inh | PHOSPHO1 block | A3A deaminase | APOBEC3G inh | eIF4H FP inh | PABP1 MLLE inh
CCOc1ccc(N2C(=O)CC(Sc3ccccc3C(=O)O)C2=O)c([N+](=O)[O-])c1 (stereo not given) | i | i | i | i | i | 40.5
Cc1cccc(C)c1OCCCCN1CCCCC1 | i | i | i | i | i | i
Cc1c(C(=O)OCC2CCCO2)[nH]c2c1C(=O)CC(c1ccco1)C2 (stereo not given) | + | i | i | i | 90 | i
CCOc1ccccc1/C=N/OCC(=O)NCc1ccc(F)cc1 | i | i | i | i | i | i
CC(C)CC(=O)Nc1nnc(SCC(=O)NC2CCCCC2)s1 | i | i | i | i | i | i
C=CCNc1nc(-c2ccc(OC)cc2OC)cs1 | i | 61 | i | i | i | i
COc1ccc(-c2ccc3c(N)c(C(=O)c4cccc(OC)c4)sc3n2)cc1 | i | 88.6 | i | i | i | i
O=C(N/N=C/c1ccc(N2CCOCC2)cc1)c1ccncc1 | nt | nt | i | i | nt | i
O=C(CC1CCCC1)N1CCN(S(=O)(=O)c2c(F)cccc2F)CC1 | nt | nt | nt | nt | nt | i
Nc1ccc(S(=O)(=O)NC2(C(F)(F)F)NC(=O)N(Cc3ccccc3)C2=O)cc1 (stereo not given) | i | i | i | i | i | i
COc1ccc(Cc2c(-c3ccc(C)cc3)nc3cc(C)c(Br)c(C)n23)c(C)c1 | nt | nt | nt | nt | nt | i
Cc1ccc(/C=N/n2c(C)n[nH]c2=S)o1 | i | i | i | i | i | i
Cc1ccc(NC(=O)CC2OC(=O)c3ccccc32)cc1S(=O)(=O)N1CCCCCC1 (stereo not given) | nt | nt | i | i | nt | i
CCOC(=O)c1c(N2C(=O)CC(Sc3ccccc3C(=O)O)C2=O)sc2c1CCCC2 (stereo not given) | i | i | i | i | i | 49.5
CCOC(=O)c1sc(=S)n(-c2ccc3c(c2)OCO3)c1N | i | i | i | i | i | 40
COc1ccccc1C(=O)C1CCCN(Cc2cccc3nccnc23)C1 (stereo not given) | i | 60 | i | i | i | i
N#C/C(=C\c1cc(O)c(O)c(O)c1)C(N)=O | + | i | i | i | 54 | i
CCCC#CCN1CCN(C23CC4CC(CC(C4)C2)C3)CC1 | i | i | i | i | i | i
O=C(CCCSc1ccccc1)Nc1nc(-c2ccco2)c(-c2ccco2)s1 | i | i | nt | nt | 96 | i
CC(=O)Nc1cccc(-c2ccnc3c2CC(C(=O)Nc2ccc(Cl)cc2)O3)c1 (stereo not given) | nt | nt | nt | nt | nt | i
CCNC(=O)C1(C)CCN(C(=O)c2c(F)ccc(C)c2F)C1 (stereo not given) | nt | nt | nt | nt | nt | i
C/C(=N\NC(=O)c1ccccc1C)c1cccnc1 | i | i | i | i | i | i
Cc1ccc(O)c(C=Nc2ccc3[nH]ncc3c2)c1 | + | i | i | i | 68.4 | i
O=c1[nH]c(=S)[nH]c2c1CN(Cc1ccc(F)cc1)CC2 | nt | i | i | i | nt | 39
Cc1ccc(S(=O)(=O)NC(=S)NC2CCCCC2)cc1 | i | i | i | i | i | 47
